Assay outcomes from PubChem BioAssay.
LmPK inhibitor – blocks Leishmania mexicana pyruvate kinase activity | hit rate 0.37% among 290,000 | purified LmPK, Kinase-Glo ATP luminescence, 1 h | Q27686 | Potency, µM (highest dose often 57.5 µM), for inactives: at the highest dose activity change, negative = inhibition, actives largely listed as inhibitors; note: % is set by controls: 0 for no effect and ±100 for the full control effect
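qHTS format; LmPK 0.1 nM; substrates PEP 0.5 mM and ADP 0.1 mM. One-hour room-temperature incubation, then coupled luciferase luminescence; 0.5 nM enzyme wells mark activation.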
NS1 function inh – inhibitors of influenza NS1 protein function; Potency, µM (top dose mostly 46.1 µM), without a hit: at the highest dose activity, positive = more growth; hit rate 0.4% among 270,000; AID 2326; calls by dose curve; note: actives are rising curves; nearly all actives have a fitted effect of over 50% in size
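Read-out: OD600 growth recovery of NS1-expressing budding yeast. Cells grown overnight at 30C in -URA glucose medium, washed, resuspended and diluted 1:100 in 2% galactose assay medium, pH 6.0. Same strain lacking NS1 served as positive control.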
Giardia FBPA inh-1 – inhibitors of Giardia lamblia fructose-1,6-bisphosphate aldolase; purified Giardia FBPA; Potency, µM (highest dose often 59.6 µM), inactives show at the highest dose activity, negative = inhibition, usual class: inhibitors; hit rate 0.71% among 290,000; AID 2451; note: % is set by controls: 0 for no effect and ±100 for the full control effect; nearly all actives have a fitted effect of over 55% in size
Target sequence (A8B2U2 whole entry, looked up): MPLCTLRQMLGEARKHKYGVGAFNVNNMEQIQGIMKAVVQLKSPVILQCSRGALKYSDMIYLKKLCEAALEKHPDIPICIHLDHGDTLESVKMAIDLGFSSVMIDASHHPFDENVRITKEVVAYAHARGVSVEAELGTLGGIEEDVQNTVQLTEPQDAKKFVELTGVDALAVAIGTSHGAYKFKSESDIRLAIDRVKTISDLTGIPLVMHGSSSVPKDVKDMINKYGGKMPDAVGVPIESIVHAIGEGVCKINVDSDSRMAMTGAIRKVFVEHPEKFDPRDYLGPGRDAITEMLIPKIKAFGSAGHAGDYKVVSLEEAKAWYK
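40 nM FBPA preincubated 10 min at RT with compound (up to 57.5 uM final), then substrate plus GAPDH/TPI/NAD/arsenate coupling and diaphorase/resazurin added. Fluorescence read after 20 min at RT, 525/598 nm.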
Tb PYK inh – blocks Trypanosoma brucei pyruvate kinase; hit rate 0.12% among 410,000; TbPYK enzyme, Kinase-Glo Plus ATP luminescence, 45 min; Q57TT1; Potency, µM (titrated, usually from 76.8 µM), without a hit: top-dose activity, negative = inhibition, most hits filed as inhibitors; AID 624173; note: % is set by controls: 0 for no effect and ±100 for the full control effect; nearly all actives have a fitted effect of over 50% in size
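Enzyme and substrate buffer are dispensed first and compound is pin-transferred. ADP at 130 uM final then starts the reaction, which runs 45 min at room temperature. Detection reagent is added for 10 min before luminescence is imaged.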
RE007 growth inh – less growth of the S. pombe RE007 Vpr strain | S. pombe RE007 Vpr strain, BacTiter-Glo ATP luminescence, 24 h | Potency, µM (titrated, usually from 92.2 µM), for the others: at the highest dose activity change, negative = less growth, hits mostly inhibitors | hit rate 0.21% among 360,000 | AID 651644; active = well fitted falling curve with a large enough effect; inconclusive = small, poorly fitted or top-dose-only effect; inactive = no such curve, though single readings can be large or run the other way; note: % is set by controls: 0 for no effect and ±100 for the full control effect; nearly all actives have a fitted effect of over 50% in size
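Fission yeast strain RE007, carrying one chromosomally integrated HIV-1 vpr copy, was seeded at OD 0.01 in PMG+AL medium with 23 nL pinned compound. After 24 h at 30 °C and 99% humidity, viability was read by BacTiter-Glo luminescence.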
Sm TGR block – inhibitors of Schistosoma mansoni thioredoxin glutathione reductase; hit rate 3% among 360,000; Q962Y6; Potency, µM (doses to about 114 µM), without a hit: at the highest dose activity change, negative = inhibition, most hits filed as inhibitors; AID 485364; purified TGR, DTNB reduction, TNB absorbance 405 nm; note: % is set by controls: 0 for no effect and ±100 for the full control effect; nearly all actives have a fitted effect of over 60% in size
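First, TGR (20 nM dispensed) and NADPH were mixed with compound. Second, a 15 min room-temperature incubation followed. Third, further NADPH and then DTNB were added to start the reaction. Finally, TNB absorbance was monitored kinetically.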
Giardia growth – inhibitors of Giardia lamblia growth; AID 2785; shares compounds with Giardia FBPA inh-1; Potency, µM (series often up to 57.5 µM), inactives show top-dose activity change, negative = inhibition, actives largely listed as inhibitors; Giardia lamblia trophozoite growth inhibition; hit rate 5% among 1,500;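 note: trophozoites exposed to compound for 48 h at 37 °C; % is set by controls: 0 for no effect and ±100 for the full control effect; nearly all actives have a fitted effect of over 70% in size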
Mammalian tox – counter-screen for Giardia aldolase inhibitors: mammalian cell toxicity | hit rate 4% among 1,500 | mammalian cell viability counter-screen, qHTS | shares compounds with Giardia FBPA inh-1 | Potency, µM (highest dose often 57.5 µM), inactives show top-dose viability change, negative = toxicity, actives largely listed as inhibitors;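 note: Chinese hamster ovary cells used as mammalian cytotoxicity surrogate; viability measured as cellular ATP by luminescence; compound exposure lasted 48 h before reading; % is set by controls: 0 for no effect and ±100 for the full control effect; nearly all actives have a fitted effect of over 60% in size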
Giardia FBPA inh-2 – confirmation of Giardia fructose-bisphosphate aldolase inhibitors. shares compounds with Giardia FBPA inh-1. purified Giardia aldolase enzyme activity, qHTS. Potency, µM (top dose mostly 57.5 µM), without a hit: top-dose activity change, negative = inhibition, usual class: inhibitors. hit rate 5% among 1,500. AID 2787; note: % is set by controls: 0 for no effect and ±100 for the full control effect; nearly all actives have a fitted effect of over 45% in size
Rabbit FBPA inh – rabbit FBP aldolase inhibition by Giardia aldolase hits; shares compounds with Giardia FBPA inh-1; Rabbit muscle FBPA enzyme inhibition, selectivity counter-screen; Potency, µM (highest dose often 57.5 µM), for the others: at the top dose activity, negative = inhibition, most hits filed as inhibitors; hit rate 4% among 1,500; AID 2794; note: % is set by controls: 0 for no effect and ±100 for the full control effect; nearly all actives have a fitted effect of over 60% in size
Target sequence (P00883 whole entry, looked up): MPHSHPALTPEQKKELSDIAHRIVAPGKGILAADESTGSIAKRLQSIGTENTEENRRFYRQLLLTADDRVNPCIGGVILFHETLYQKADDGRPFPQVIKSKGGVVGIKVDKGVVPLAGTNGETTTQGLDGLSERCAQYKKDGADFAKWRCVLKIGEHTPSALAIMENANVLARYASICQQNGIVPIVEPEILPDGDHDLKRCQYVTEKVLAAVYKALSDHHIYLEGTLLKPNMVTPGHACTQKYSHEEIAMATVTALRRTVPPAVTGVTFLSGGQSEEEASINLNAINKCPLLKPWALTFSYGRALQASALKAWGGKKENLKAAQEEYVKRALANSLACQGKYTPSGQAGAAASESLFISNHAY
GAPDH counter – GAPDH inhibition flagged for Giardia aldolase hits | shares compounds with Giardia FBPA inh-1 | GAPDH coupling enzyme counterscreen, biochemical, qHTS | Potency, µM (top dose mostly 57.5 µM), for inactives: at the highest dose activity change, negative = inhibition, usual class: inhibitors | hit rate 6% among 1,500 | AID 2795; note: % is set by controls: 0 for no effect and ±100 for the full control effect; nearly all actives have a fitted effect of over 55% in size
The depositor's hits bear a star; ? = inconclusive; / = not tested or not shown; [ ] = dose if it differs, or a comment. Sampled rows, rich in hits. Any-hit rate of the full collection: about 3.5%. Unless noted, calls come from the whole dose curve; as a rule, active = well fitted curve in the direction sought with a large enough effect; inconclusive = small, poorly fitted or top-dose-only effect, or another doubt; inactive = no such curve, though single readings can be large; an effect the other way counts as inactive or inconclusive. Potency is the fitted concentration of half-maximal effect.

SMILES | LmPK inhibitor | NS1 function inh | Giardia FBPA inh-1 | Tb PYK inh | RE007 growth inh | Sm TGR block | Giardia growth | Mammalian tox | Giardia FBPA inh-2 | Rabbit FBPA inh | GAPDH counter
Brc1c(-c2ccccc2)nc2n1Cc1ccccc1-2 | -12.1% | -54.5% | -0.7% | 3.3% | -21.3% | -1.7% | / | / | / | / | /
NNC(=O)Nc1cccc(C(F)(F)F)c1 | 4.6% | 5.8% | -7.0% | -4.2% | 14.5% | 19.9% | / | / | / | / | /
COc1ccc(OCc2nn[nH]n2)cc1 | 5.7% | 11.6% | 25.1µM* | 3.2% | 3.4% | -13.2% | ? | -6.1% | 12.4% | 7.4% | 22.4%
CCCCOC(=O)C1[C@H]2C(=O)N(Cc3cccs3)C[C@]23C=C[C@H]1O3 (stereo partly drawn) | 10.9% | 9.3% | 1.1% | -0.8% | 0.4% | -8.3%[11.4 µM] | / | / | / | / | /
COC(=O)c1ccc(OCc2nn[nH]n2)cc1 | -0.4% | -7.3% | 31.6µM* | 0.9% | 19.9% | -2.2% | 20.7% | 18.8% | 13.5% | 12.4% | 14.2%
O=C(/C=C/c1ccc(Cl)cc1)NC(=S)N1C[C@H]2C[C@H](C1)c1cccc(=O)n1C2 | -2.5% | 3.4% | 7.08µM* | -9.2% | -10.9% | -5.4% | -21.9% | 15.1% | 3.6% | 5.2% | 3.6%
O=c1c2c3c(sc2n(CCN2CCCC2)c(=O)n1Cc1ccco1)CCCCC3 | 5.2% | ? | -6.3% | -4.0% | -7.1% | 0.1% | / | / | / | / | /
CCOC(=O)c1c(NC(=O)c2noc3c2CC(C(C)(C)C)CC3)sc2c1CCCC2 (stereo not drawn) | / | / | / | -6.4% | / | 0.5% | / | / | / | / | /
CC(=O)NC1C(=O)SC1(C)C (stereo not drawn) | -6.2% | 1.1% | 15.8µM* | / | / | -1.9% | -10.1% | -4.9% | -22.4% | -3.9% | -3.4%
Cc1ccc(-n2c(-c3ccc(Br)cc3)n[nH]c2=S)c(C)c1 | / | / | / | ? | 10.8% | / | / | / | / | / | /
NS(=O)(=O)c1ccc(-c2ccc(/C=C3\NC(=S)NC3=O)o2)cc1 | -1.8% | -9.6% | 15.8µM* | ? | -25.2% | 8.91µM* | ? | 1.2% | -24.8% | -15.5% | -6.8%
CCN1CCN(CCOCCOc2ccccc2)CC1 | -1.5% | -2.9% | 25.1µM* | 10.6% | 9.5% | 4.3% | ? | 0.4% | 4.0% | 0.2% | 14.3%
Cc1ccc(C(=O)c2cn(CC(=O)NCc3ccccc3Cl)c3nc(C)ccc3c2=O)cc1 | / | / | / | -8.3% | / | -2.7% | / | / | / | / | /
COC(=O)N1CCC2(CC1)CN(c1cccc(-c3ccccc3)c1)C2 | / | / | -5.5% | 0.2% | / | / | / | / | / | / | /
CC(NC(=O)NNC(N)=S)(C(F)(F)F)C(F)(F)F | -3.3% | -2.1% | 17.7µM* | -3.0% | -11.5% | -4.5% | 31.3% | 9.5% | 6.5% | 6.5% | 7.6%
CCC(CO)NC(=O)C(=O)Nc1c2c(nn1-c1ccc(F)cc1)CSC2 (stereo not drawn) | / | / | / | 2.5% | / | -26.3% | / | / | / | / | /
CCOC(=O)c1sc2nc(CC(=O)OC)nc(NCCN(CC)CC)c2c1C | 7.9% | 4.1% | 5.3% | -0.6% | -2.1% | -15.9% | / | / | / | / | /
Cc1cccc(OCc2nn[nH]n2)c1C | -3.6% | 8.1% | 14.1µM* | 2.4% | 3.0% | 8.1% | 26.0% | -4.4% | 4.1% | 12.6% | 16.0%
